Source: PubChem BioAssay (EPA / NIEHS)
Records with an inconclusive call do not appear. The source made the active and inactive calls. Rule for the calls, unless noted: active = hit-call score of the fitted dose curve at least 0.9, where 1 is the maximum; inconclusive = response in the unintended direction; inactive = score below 0.9.

Experiments:
[1] = target: human Peroxisome Proliferator-activated Receptor delta (PPARd), PPARD (gene 5467) (UniProt Q03181); assay: ATG_PPARd_TRANS: Attagene TRANS-FACTORIAL HepG2 Assay for human Peroxisome Proliferator-activated Receptor delta (PPARd) (AID 2283002)
human Peroxisome Proliferator-activated Receptor delta (PPARd), PPARD (gene 5467), sequence (Q03181 whole entry, looked up, the tested form may be a part): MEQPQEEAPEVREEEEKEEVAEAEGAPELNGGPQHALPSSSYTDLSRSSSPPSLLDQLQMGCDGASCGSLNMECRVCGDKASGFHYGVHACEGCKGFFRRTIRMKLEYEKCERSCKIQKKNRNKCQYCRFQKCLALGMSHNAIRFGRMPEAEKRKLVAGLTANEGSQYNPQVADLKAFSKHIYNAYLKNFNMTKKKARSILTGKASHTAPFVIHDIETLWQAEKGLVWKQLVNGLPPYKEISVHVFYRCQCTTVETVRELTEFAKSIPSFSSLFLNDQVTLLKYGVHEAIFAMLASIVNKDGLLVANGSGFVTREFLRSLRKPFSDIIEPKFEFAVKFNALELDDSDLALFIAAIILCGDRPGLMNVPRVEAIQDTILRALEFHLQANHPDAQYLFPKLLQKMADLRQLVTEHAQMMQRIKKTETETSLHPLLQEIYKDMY
Outline: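 HepG2 cells transiently transfected with GAL4-UAS multiplexed reporter units driven by exogenous chimeric NR-GAL4 proteins; 24 h compound exposure. Reporter mRNA measured by RT-PCR, 6-FAM primer extension, HpaI digestion and capillary electrophoresis; gain of signal fitted relative to DMSO.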

[2] = target: Retinoic acid receptor alpha (Homo sapiens) (UniProt P10276); assay: ATG_RARa_TRANS: Attagene TRANS-FACTORIAL HepG2 Assay for human Retinoic Acid Receptor alpha (RARa) (AID 2283005)
Retinoic acid receptor alpha (Homo sapiens), sequence (P10276 whole entry, looked up, the tested form may be a part): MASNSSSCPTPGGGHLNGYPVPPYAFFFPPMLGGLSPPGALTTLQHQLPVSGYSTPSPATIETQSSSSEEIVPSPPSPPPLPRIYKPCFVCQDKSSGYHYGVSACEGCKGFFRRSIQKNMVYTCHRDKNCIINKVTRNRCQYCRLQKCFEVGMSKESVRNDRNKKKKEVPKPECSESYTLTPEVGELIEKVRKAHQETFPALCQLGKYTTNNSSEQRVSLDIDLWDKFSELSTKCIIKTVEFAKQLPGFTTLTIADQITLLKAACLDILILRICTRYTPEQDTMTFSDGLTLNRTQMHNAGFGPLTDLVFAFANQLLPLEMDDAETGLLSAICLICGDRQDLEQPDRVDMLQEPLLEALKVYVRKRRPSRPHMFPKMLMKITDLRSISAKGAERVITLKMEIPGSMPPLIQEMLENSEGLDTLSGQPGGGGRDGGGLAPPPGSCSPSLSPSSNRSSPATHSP
Outline: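 HepG2 transiently transfected with multiplex GAL4-UAS reporter units including a human RARa–GAL4 chimera; 24 h compound exposure. Reporter mRNA quantified by RT-PCR, 6-FAM labeling and capillary electrophoresis; gain of signal versus DMSO.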

[3] = target: Peroxisome proliferator-activated receptor gamma (Homo sapiens) (UniProt P37231); assay: ATG_PPARg_TRANS: Attagene TRANS-FACTORIAL HepG2 Assay for human Peroxisome Proliferator-activated Receptor-gamma (PPARg) (AID 2283007)
Peroxisome proliferator-activated receptor gamma (Homo sapiens), sequence (P37231 whole entry, looked up, the tested form may be a part): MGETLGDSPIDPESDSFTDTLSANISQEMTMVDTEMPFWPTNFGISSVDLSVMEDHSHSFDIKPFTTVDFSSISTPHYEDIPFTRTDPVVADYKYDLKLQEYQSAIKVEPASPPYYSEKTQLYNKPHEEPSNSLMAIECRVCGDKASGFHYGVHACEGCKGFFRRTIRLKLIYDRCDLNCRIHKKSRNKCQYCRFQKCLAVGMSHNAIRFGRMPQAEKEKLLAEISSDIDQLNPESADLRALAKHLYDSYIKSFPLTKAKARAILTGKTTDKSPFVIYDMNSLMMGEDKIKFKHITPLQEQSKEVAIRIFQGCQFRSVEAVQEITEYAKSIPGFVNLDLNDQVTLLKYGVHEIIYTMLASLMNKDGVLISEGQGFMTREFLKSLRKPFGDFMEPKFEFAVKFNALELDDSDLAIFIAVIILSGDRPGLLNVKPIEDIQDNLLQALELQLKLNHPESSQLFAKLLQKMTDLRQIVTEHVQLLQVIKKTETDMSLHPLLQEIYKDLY
Outline: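 HepG2 cells transiently transfected with multiplexed GAL4-UAS reporter units and exogenous chimeric NR-Gal4 proteins; reporter mRNA quantified after 24 h compound exposure by RT-PCR, fluorescent labelling, HpaI digestion and capillary electrophoresis; gain-of-signal fitted versus DMSO baseline.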

[4] = target: human RAR-related Orphan Receptor beta (RORb), RORB (gene 6096) (UniProt Q92753); assay: ATG_RORb_TRANS: Attagene TRANS-FACTORIAL HepG2 Assay for human RAR-related Orphan Receptor beta (RORb) (AID 2283010)
human RAR-related Orphan Receptor beta (RORb), RORB (gene 6096), sequence (Q92753 whole entry, looked up, the tested form may be a part): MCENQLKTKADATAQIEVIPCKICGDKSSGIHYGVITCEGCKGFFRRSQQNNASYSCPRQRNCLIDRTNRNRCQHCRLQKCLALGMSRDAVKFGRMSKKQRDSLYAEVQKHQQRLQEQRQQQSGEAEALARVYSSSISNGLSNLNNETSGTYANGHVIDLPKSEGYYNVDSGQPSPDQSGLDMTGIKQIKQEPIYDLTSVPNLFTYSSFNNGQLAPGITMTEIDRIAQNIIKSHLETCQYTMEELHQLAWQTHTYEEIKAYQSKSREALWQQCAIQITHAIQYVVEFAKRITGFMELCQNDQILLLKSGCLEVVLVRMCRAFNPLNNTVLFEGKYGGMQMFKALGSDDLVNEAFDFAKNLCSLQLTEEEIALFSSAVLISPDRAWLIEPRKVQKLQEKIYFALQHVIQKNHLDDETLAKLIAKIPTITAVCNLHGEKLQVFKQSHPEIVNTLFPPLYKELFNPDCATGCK
Outline: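 Readout is reporter-gene mRNA induction, detected as fluorescence after RT-PCR and capillary electrophoresis, fitted for gain of signal against DMSO controls. Transiently transfected HepG2 liver cells carrying GAL4-UAS reporter constructs were treated for 24 hours.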

[5] = target: Nuclear receptor subfamily 1 group I member 2 (Homo sapiens) (UniProt O75469); assay: ATG_PXR_TRANS: Attagene TRANS-FACTORIAL HepG2 Assay for human Pregnane X Receptor (PXR) (AID 2283008)
Nuclear receptor subfamily 1 group I member 2 (Homo sapiens), sequence (O75469 whole entry, looked up, the tested form may be a part): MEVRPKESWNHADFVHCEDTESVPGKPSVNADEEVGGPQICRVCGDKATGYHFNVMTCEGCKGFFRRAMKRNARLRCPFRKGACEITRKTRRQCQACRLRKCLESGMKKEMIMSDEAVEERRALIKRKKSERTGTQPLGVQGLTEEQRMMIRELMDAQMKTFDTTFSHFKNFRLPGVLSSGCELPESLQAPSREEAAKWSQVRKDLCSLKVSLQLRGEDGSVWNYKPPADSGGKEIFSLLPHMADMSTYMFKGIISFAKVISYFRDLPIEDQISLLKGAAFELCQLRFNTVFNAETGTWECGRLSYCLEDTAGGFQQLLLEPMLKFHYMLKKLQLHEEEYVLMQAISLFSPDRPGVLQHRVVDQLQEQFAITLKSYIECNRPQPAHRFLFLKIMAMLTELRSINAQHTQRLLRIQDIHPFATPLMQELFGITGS
Outline: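 Fluorescence intensity of FAM-labelled, HpaI-digested reporter amplicons, separated by capillary electrophoresis, quantifies induction. HepG2 cells with PXR-Gal4 trans-reporter system were exposed 24 h; DMSO defines baseline.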

[6] = target: human Retinoic Acid Receptor gamma (RARg), RARG (gene 5916) (UniProt P13631); assay: ATG_RARg_TRANS: Attagene TRANS-FACTORIAL HepG2 Assay for human Retinoic Acid Receptor gamma (RARg) (AID 2283009)
human Retinoic Acid Receptor gamma (RARg), RARG (gene 5916), sequence (P13631 whole entry, looked up): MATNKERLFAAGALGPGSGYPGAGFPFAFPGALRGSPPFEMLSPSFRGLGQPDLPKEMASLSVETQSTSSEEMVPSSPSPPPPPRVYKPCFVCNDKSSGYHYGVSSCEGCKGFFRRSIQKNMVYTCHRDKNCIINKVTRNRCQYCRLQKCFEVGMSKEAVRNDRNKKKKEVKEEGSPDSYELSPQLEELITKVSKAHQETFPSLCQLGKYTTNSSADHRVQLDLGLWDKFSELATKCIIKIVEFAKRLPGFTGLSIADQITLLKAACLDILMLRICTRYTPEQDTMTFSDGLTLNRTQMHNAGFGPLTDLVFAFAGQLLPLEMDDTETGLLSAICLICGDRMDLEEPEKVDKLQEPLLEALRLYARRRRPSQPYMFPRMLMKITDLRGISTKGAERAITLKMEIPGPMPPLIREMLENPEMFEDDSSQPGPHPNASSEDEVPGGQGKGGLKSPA
Outline: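 Transient transfection of HepG2 with multi-reporter constructs, then 24 h chemical treatment. Total RNA isolated, reverse-transcribed, PCR-amplified, fluorescently labelled and resolved by capillary electrophoresis; activity scored as mRNA induction versus DMSO.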

[7] = read-out: Intercellular Adhesion Molecule 1 (ICAM1), ICAM1 (gene 3383); assay: BSK_3C_ICAM1: BioMAP Diversity Plus: 3C Assay for Intercellular Adhesion Molecule 1 (ICAM1) Biomarker Activity (AID 2283003; active = hit-call score of the fitted dose curve at least 0.9, where 1 is the maximum; inactive = score below 0.9); conditions: primary human endothelial cells (HUVEC); actives raise or lower the signal
Outline: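 ICAM-1 levels measured by ELISA after HUVEC cultures in the 3C system had been dosed for 24 h. Gain or loss of signal relative to DMSO was fitted in both directions.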

[8] = BSK_3C_Proliferation: Cell Proliferation Assessment in the BioMAP Diversity Plus: 3C Assay (AID 2283006; active = hit-call score of the fitted dose curve at least 0.9, where 1 is the maximum; inactive = score below 0.9;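 for AC50: potency may reflect either rise or fall in cell number versus DMSO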); conditions: primary human endothelial cells (HUVEC)
Outline: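 Read-out is total protein by SRB absorbance at 560 nm, taken as a proxy for relative cell number. Primary human umbilical vein endothelium cultured below confluence was dosed for 48 h, TCA-fixed and SRB-stained; curves were fitted bidirectionally versus DMSO.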

[9] = target: human Retinoic Acid Receptor beta (RARb), RARB (gene 5915) (UniProt P10826); assay: ATG_RARb_TRANS: Attagene TRANS-FACTORIAL HepG2 Assay for human Retinoic Acid Receptor beta (AID 2283004)
human Retinoic Acid Receptor beta (RARb), RARB (gene 5915), sequence (P10826 whole entry, looked up): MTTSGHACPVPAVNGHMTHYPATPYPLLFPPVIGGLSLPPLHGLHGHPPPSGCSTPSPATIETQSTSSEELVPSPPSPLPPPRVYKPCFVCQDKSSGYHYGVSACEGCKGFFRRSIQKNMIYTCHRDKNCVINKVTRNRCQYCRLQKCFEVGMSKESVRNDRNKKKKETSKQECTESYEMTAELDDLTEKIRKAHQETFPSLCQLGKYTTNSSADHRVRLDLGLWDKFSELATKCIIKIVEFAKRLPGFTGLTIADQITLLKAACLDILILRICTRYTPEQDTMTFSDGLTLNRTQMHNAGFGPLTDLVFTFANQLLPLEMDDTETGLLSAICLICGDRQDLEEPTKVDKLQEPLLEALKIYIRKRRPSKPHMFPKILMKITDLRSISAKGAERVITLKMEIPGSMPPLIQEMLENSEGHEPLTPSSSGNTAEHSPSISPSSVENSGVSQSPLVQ
Outline: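 Transient transfection of HepG2 with multiple reporter units → chemical dosing, 24 h → total RNA isolation → RT with oligo(dT) → reporter-specific PCR, 6-FAM primer extension, HpaI digest → capillary electrophoresis. Positive direction vs DMSO control.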

Which results are given for `O=c1[nH]c(=O)c2cn[nH]c2[nH]1`?
outcome [1]: inactive; outcome [2]: inactive; outcome [3]: inactive; outcome [4]: inactive

What does the source list for `CCC(Cl)C(Cl)C(Cl)CC(Cl)C(Cl)C(C)Cl` (stereo not drawn)?
outcome [1]: inactive; AC50 [3]: 22.3 µM (active); AC50 [5]: 1.74 µM (active)

Which outcome [1] does the source give for `COc1ccc(N)c([N+](=O)[O-])c1` here?
Its outcome is “inactive”.

What about the outcome [3] of the same compound?
The outcome was “inactive”.

And the outcome [5]?
The outcome was “inactive”.

What about the outcome [4] of the same compound?
Its outcome is “inactive”.

What does the source list for `Nc1ccccc1[N+](=O)[O-]`?
outcome [1]: inactive; outcome [3]: inactive

Which results are given for `CC1C2CC(CC2C2CCCC(O)C2)C1(C)C` (stereo not drawn)?
outcome [1]: inactive; outcome [3]: inactive; AC50 [5]: 14.3 µM (active); outcome [6]: inactive

Which outcome [1] does the source give for `CCCC(C)=O` here?
Its outcome is “inactive”.

And the outcome [2]?
Its outcome is “inactive”.

What about the outcome [4] of the same compound?
Its outcome is “inactive”.

Which outcome [1] does the source give for `CCCCSCCCC` here?
The outcome was “inactive”.

And the outcome [3]?
Its outcome is “inactive”.

What about the outcome [5] of the same compound?
The outcome was “inactive”.

With `CN(C)CCOC(C)(c1ccccc1)c1ccccn1` (stereo not drawn) as the compound, how does the outcome [1] read?
The outcome was “inactive”.

What about the outcome [5] of the same compound?
The outcome was “inactive”.

What about the outcome [6] of the same compound?
Its outcome is “inactive”.

What about the outcome [4] of the same compound?
The outcome was “inactive”.

Which results are given for `CC(C)C(OC(=O)c1ccccc1)C(C)(C)COC(=O)c1ccccc1` (stereo not drawn)?
outcome [1]: inactive; outcome [3]: inactive; AC50 [5]: 2.45 µM (active); outcome [6]: inactive

Which outcome [7] does the source give for `C1=CC2C3C=CC(C3)C2C1` (stereo not drawn) here?
Its outcome is “inactive”.

And the outcome [2]?
Its outcome is “inactive”.

And the outcome [8]?
The outcome was “inactive”.

And the outcome [3]?
The outcome was “inactive”.

What about the outcome [5] of the same compound?
The outcome was “inactive”.

And the outcome [6]?
The outcome was “inactive”.

And the outcome [4]?
The outcome was “inactive”.

With `CCCCCCOCCOCCO` as the compound, how does the outcome [1] read?
The outcome was “inactive”.

And the outcome [3]?
The outcome was “inactive”.

What about the outcome [5] of the same compound?
The outcome was “inactive”.

With `O=C(CC(=O)c1ccccc1)c1ccccc1` as the compound, how does the outcome [1] read?
The outcome was “inactive”.

What about the AC50 [3] of the same compound?
The AC50 was 3.74 µM (active).

And the AC50 [5]?
The AC50 was 28.2 µM (active).

Which outcome [7] does the source give for `COc1ccc(CCN2CCC(Nc3nc4ccccc4n3Cc3ccc(F)cc3)CC2)cc1` here?
The outcome was “inactive”.

And the outcome [9]?
Its outcome is “inactive”.

What about the outcome [2] of the same compound?
Its outcome is “inactive”.

What about the AC50 [8] of the same compound?
The AC50 was 6.51 µM (active).

And the outcome [6]?
Its outcome is “inactive”.

And the outcome [4]?
Its outcome is “inactive”.

With `CN(c1nccc(=O)[nH]1)C1CCN(c2nc3ccccc3n2Cc2ccc(F)cc2)CC1` as the compound, how does the outcome [7] read?
Its outcome is “inactive”.

And the outcome [9]?
Its outcome is “inactive”.

And the outcome [2]?
Its outcome is “inactive”.

And the outcome [8]?
Its outcome is “inactive”.

What about the outcome [3] of the same compound?
Its outcome is “inactive”.

What about the outcome [5] of the same compound?
The outcome was “inactive”.

For `N[C@@H](Cc1cc(I)c(Oc2cc(I)c(O)c(I)c2)c(I)c1)C(=O)O`, which outcome [1] is on record?
Its outcome is “inactive”.

What about the AC50 [3] of the same compound?
The AC50 was 6.06 µM (active).

And the AC50 [5]?
Its AC50 is 3.79 µM (active).

What about the outcome [4] of the same compound?
Its outcome is “inactive”.

What does the source list for `CC(=O)C1(C)CC2=C(CCCC2(C)C)CC1C` (stereo not drawn)?
AC50 [7]: 12.8 µM (active); AC50 [8]: 6.69 µM (active); AC50 [3]: 100 µM (active)

With `O=Cc1ccccc1S(=O)(=O)O` as the compound, how does the outcome [1] read?
Its outcome is “inactive”.

What about the outcome [3] of the same compound?
The outcome was “inactive”.

For `C=C(C)C(=O)OCC(CC)(COC(=O)C(=C)C)COC(=O)C(=C)C`, which outcome [7] is on record?
Its outcome is “inactive”.

What about the AC50 [8] of the same compound?
Its AC50 is 13.9 µM (active).

And the AC50 [3]?
Its AC50 is 98.5 µM (active).

And the outcome [5]?
Its outcome is “inactive”.

For `CCCCCCC(C)Nc1ccc(Nc2ccccc2)cc1` (stereo not drawn), which outcome [1] is on record?
Its outcome is “inactive”.

What about the AC50 [3] of the same compound?
Its AC50 is 11.7 µM (active).

What about the AC50 [5] of the same compound?
Its AC50 is 1.53 µM (active).

With `C=Cc1ccc(C(C)(C)C)cc1` as the compound, how does the outcome [1] read?
The outcome was “inactive”.

What about the outcome [5] of the same compound?
The outcome was “inactive”.

For `C=CCCC(=O)/C=C/C1C(C)=CCCC1(C)C` (stereo not drawn), which outcome [1] is on record?
Its outcome is “inactive”.

What about the AC50 [3] of the same compound?
Its AC50 is 24.4 µM (active).

And the AC50 [5]?
The AC50 was 2.37 µM (active).

With `O=C(c1ccccc1)C(O)c1ccccc1` (stereo not drawn) as the compound, how does the outcome [1] read?
The outcome was “inactive”.

And the outcome [2]?
Its outcome is “inactive”.

And the outcome [3]?
Its outcome is “inactive”.

And the outcome [4]?
The outcome was “inactive”.

Which outcome [1] does the source give for `C1CCOC1` here?
The outcome was “inactive”.

What about the outcome [2] of the same compound?
Its outcome is “inactive”.

What about the outcome [3] of the same compound?
Its outcome is “inactive”.

And the outcome [5]?
Its outcome is “inactive”.

What about the outcome [6] of the same compound?
The outcome was “inactive”.

And the outcome [4]?
The outcome was “inactive”.

For `OC[C@H]1O[C@@H](Oc2ccc(O)cc2)[C@H](O)[C@@H](O)[C@@H]1O`, which outcome [1] is on record?
The outcome was “inactive”.

What about the outcome [5] of the same compound?
Its outcome is “inactive”.

With `COC(C)(C)CCCC(C)CC=O` (stereo not drawn) as the compound, how does the outcome [1] read?
The outcome was “inactive”.

What about the outcome [2] of the same compound?
The outcome was “inactive”.

What about the outcome [3] of the same compound?
Its outcome is “inactive”.

And the outcome [5]?
The outcome was “inactive”.

With `CC(C)Nc1nc(N)nc(Cl)n1` as the compound, how does the outcome [1] read?
The outcome was “inactive”.

And the outcome [3]?
Its outcome is “inactive”.

And the outcome [5]?
The outcome was “inactive”.

With `C=CCOC(=O)CCCCCC` as the compound, how does the outcome [1] read?
The outcome was “inactive”.

What about the outcome [3] of the same compound?
Its outcome is “inactive”.

What about the outcome [5] of the same compound?
The outcome was “inactive”.

And the outcome [4]?
The outcome was “inactive”.

For `Cc1c(Cl)cccc1[N+](=O)[O-]`, which outcome [1] is on record?
Its outcome is “inactive”.

And the outcome [5]?
The outcome was “inactive”.

With `O=C(Nc1ccc2c(O)c(N=Nc3ccc(N=Nc4ccc(S(=O)(=O)O)cc4)cc3)c(S(=O)(=O)O)cc2c1)c1ccccc1` as the compound, how does the outcome [7] read?
Its outcome is “inactive”.

What about the outcome [8] of the same compound?
Its outcome is “inactive”.

And the outcome [3]?
The outcome was “inactive”.

Which outcome [7] does the source give for `C[C@@H]1CCN(C(=O)[C@H](CCCN=C(N)N)NS(=O)(=O)c2cccc3c2NC[C@H](C)C3)[C@@H](C(=O)O)C1` here?
The outcome was “inactive”.

What about the outcome [9] of the same compound?
The outcome was “inactive”.

What about the outcome [8] of the same compound?
The outcome was “inactive”.

What about the outcome [3] of the same compound?
Its outcome is “inactive”.

And the outcome [6]?
Its outcome is “inactive”.

For `CSCCC=O`, which outcome [7] is on record?
The outcome was “inactive”.

And the outcome [8]?
The outcome was “inactive”.

And the AC50 [3]?
Its AC50 is 56.3 µM (active).

And the outcome [4]?
Its outcome is “inactive”.

For `CCOc1ccc(NC(=O)CC(C)O)cc1` (stereo not drawn), which outcome [9] is on record?
The outcome was “inactive”.

What about the outcome [2] of the same compound?
Its outcome is “inactive”.

What about the outcome [3] of the same compound?
The outcome was “inactive”.

And the outcome [5]?
Its outcome is “inactive”.

For `CCCCC(CC)(CO)CO`, which outcome [3] is on record?
The outcome was “inactive”.

Which outcome [9] does the source give for `CN1CCOCC1` here?
Its outcome is “inactive”.

What about the outcome [2] of the same compound?
The outcome was “inactive”.

And the outcome [6]?
Its outcome is “inactive”.

What about the outcome [4] of the same compound?
Its outcome is “inactive”.
